# Values joined by “and” are separate entries in the source; they are usually repeats but may differ in a detail not shown here. Identical values can stand only once. Where a structure was tested more than once in an assay, its records may differ in their call. Active and inactive are the calls of the source. The calls were made as follows: active = hit-call score of the fitted dose curve at least 0.9, where 1 is the maximum; inactive = score below 0.9.
# How the values were obtained:
# [1] = BSK_MyoF_SRB: Viability Assessment in the BioMAP Diversity Plus: MyoF Assay (AID 2284267); conditions: primary human lung fibroblasts;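 also: total protein by SRB absorbance in parallel cultures as cytotoxicity measure; cells assessed 24 h after compound addition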
# In short: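 Cytotoxicity read-out: after 10% TCA fixation, parallel human lung fibroblast cultures were stained with 0.1% SRB at 24 h post-dosing and read at 560 nm; DMSO served as baseline.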
# [2] = read-out: Matrix Metallopeptidase 1 (MMP1), MMP1 (gene 4312); assay: BSK_MyoF_MMP1: BioMAP Diversity Plus: MyoF Assay for Matrix Metallopeptidase 1 (MMP1) Biomarker Activity (AID 2284268); conditions: primary human lung fibroblasts
# In short: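 Cells: human lung fibroblasts. Exposure: 24 h chemical dosing. Detection: ELISA for MMP1. Analysis: upward fitting against DMSO negative control.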
# [3] = read-out: TIMP metallopeptidase inhibitor 1 (TIMP1), TIMP1 (gene 7076); assay: BSK_MyoF_TIMP1: BioMAP Diversity Plus: MyoF Assay for TIMP metallopeptidase inhibitor 1 (TIMP1) Biomarker Activity (AID 2284269); conditions: primary human lung fibroblasts
# In short: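 Fibroblasts from human lung are dosed with chemical, cultured 24 h, and assayed for TIMP-1 by ELISA. Increases over the DMSO baseline are scored, with SRB total-protein staining run in parallel for cytotoxicity.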
# [4] = read-out: Matrix Metallopeptidase 1 (MMP1), MMP1 (gene 4312); assay: BSK_BF4T_MMP1: BioMAP Diversity Plus: BF4T Assay for Matrix Metallopeptidase 1 (MMP1) Biomarker Activity (AID 2284270); conditions: primary human bronchial epithelial cells with fibroblasts
# In short: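 MMP-1 quantified by ELISA in primary human bronchial epithelial/dermal fibroblast co-cultures, 24 hours post-dosing, with DMSO as baseline; parallel sulforhodamine B staining (560 nm) tracks overt cytotoxicity.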
# [5] = read-out: Matrix Metallopeptidase 3 (MMP3), MMP3 (gene 4314); assay: BSK_BF4T_MMP3: BioMAP Diversity Plus: BF4T Assay for Matrix Metallopeptidase 3 (MMP3) Biomarker Activity (AID 2284271); conditions: primary human bronchial epithelial cells with fibroblasts
# In short: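 MMP-3 level read by ELISA after 24 h chemical exposure of bronchial epithelial cell/dermal fibroblast co-cultures, fitted upward relative to DMSO. Parallel cultures stained with 0.1% SRB after TCA fixation gauge overt cytotoxicity.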
# [6] = read-out: Tissue plasminogen activator (tPA), PLAT (gene 5327); assay: BSK_BF4T_tPA: BioMAP Diversity Plus: BF4T Assay for Tissue plasminogen activator (tPA) Biomarker Activity (AID 2284272); conditions: primary human bronchial epithelial cells with fibroblasts
# In short: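 tPA level quantified by ELISA at 24 h post-treatment in bronchial epithelial/dermal fibroblast co-cultures, gain of signal scored against DMSO baseline. Parallel cultures stained with 0.1% SRB (560 nm) to flag overt cytotoxicity.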
# [7] = read-out: Plasminogen Activator Inhibitor-1 (PAI1), SERPINE1 (gene 5054); assay: BSK_BF4T_PAI1: BioMAP Diversity Plus: BF4T Assay for Plasminogen Activator Inhibitor-1 (PAI1) Biomarker Activity (AID 2284273); conditions: primary human bronchial epithelial cells with fibroblasts
# In short: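 PAI-1 levels quantified by ELISA 24 h post-dosing in bronchial epithelial cell plus dermal fibroblast cultures. Signal gain referenced to DMSO baseline. Sulforhodamine B total-protein staining of parallel wells checked cytotoxicity.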
# [8] = BSK_BF4T_SRB: Viability Assessment in the BioMAP Diversity Plus: BF4T Assay (AID 2284274); conditions: primary human bronchial epithelial cells with fibroblasts
# In short: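 Cytotoxicity measured as total protein: cells fixed with 10% TCA, stained with 0.1% SRB, read at 560 nm. Bronchial epithelial/dermal fibroblast co-culture, 24 h after dosing, with positive-direction fitting relative to DMSO.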
# [9] = read-out: urokinase Plasminogen Activator (uPA), PLAU (gene 5328); assay: BSK_BF4T_uPA: BioMAP Diversity Plus: BF4T Assay for urokinase Plasminogen Activator (uPA) Biomarker Activity (AID 2284275); conditions: primary human bronchial epithelial cells with fibroblasts
# In short: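 uPA levels measured by ELISA at 24 hours in BF4T cultures (bronchial epithelial cells plus dermal fibroblasts) and compared with DMSO; cytotoxicity tracked in parallel cultures by sulforhodamine B staining.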
# [10] = read-out: Matrix Metallopeptidase 9 (MMP9), MMP9 (gene 4318); assay: BSK_BF4T_MMP9: BioMAP Diversity Plus: BF4T Assay for Matrix Metallopeptidase 9 (MMP9) Biomarker Activity (AID 2284276); conditions: primary human bronchial epithelial cells with fibroblasts
# In short: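 MMP-9 levels were measured by ELISA after 24 h exposure of bronchial epithelial cell/dermal fibroblast co-cultures, with DMSO as baseline. Parallel cultures were stained with 0.1% SRB after TCA fixation, read at 560 nm, to flag overt cytotoxicity.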
SMILES,AC50 [1],outcome [1],AC50 [2],outcome [3],outcome [2],outcome [4],outcome [5],AC50 [6],outcome [6],outcome [7],outcome [8],outcome [9],outcome [10],AC50 [5],AC50 [10]
ClC1C(Cl)C(Cl)C(Cl)C(Cl)C1Cl (configuration not stated),18.6 µM (active) and 726 nM (active),inactive,8.25 µM (active) and 6.92 µM (active) and 292 nM (active),inactive,–,–,–,–,–,–,–,–,–,–,–
O=C(O)C(F)(F)C(F)(F)C(F)(F)C(F)(F)C(F)(F)C(F)(F)C(F)(F)F,–,inactive,–,inactive,inactive,inactive,inactive,30 µM (active) and 1.85 µM (active),inactive,inactive,inactive,inactive,inactive,–,–
O=S(=O)(O)C(F)(F)C(F)(F)C(F)(F)C(F)(F)C(F)(F)C(F)(F)C(F)(F)C(F)(F)F,–,inactive,–,inactive,inactive,inactive,inactive,–,inactive,inactive,inactive,inactive,inactive,14.7 µM (active),17.1 µM (active)

# From PubChem BioAssay (EPA / NIEHS)
